Data reported in the supplement of paper PMC6897291.

Tested on: U-2932
Assay: growth inhibition by drug alone (1 - RLU/untreated control) (fraction); higher = stronger inhibition
Settings: 177Lu-lilotomab satetraxetan 0 ug/ml
Procedure: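 U-2932 ABC-DLBCL cells were pretreated or not for 18 h with 1 ug/ml 177Lu-lilotomab satetraxetan (600 MBq/mg), washed and seeded (3000 cells/well) on 384-well plates pre-printed with the Selleck Cambridge Cancer Compound library. Viability was read by RealTime-Glo luminescence on days 3-6 after seeding. Effect = 1 - RLU/mean RLU of the 48 untreated no-drug control wells per plate; Bliss score = (M-E)/(1-Fa), with E the expected Bliss-additive effect.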

| SMILES | growth inhibition by drug alone (10 nM, time (day): 3) | growth inhibition by drug alone (10 nM, time (day): 4) | growth inhibition by drug alone (10 nM, time (day): 5) | growth inhibition by drug alone (10 nM, time (day): 6) | growth inhibition by drug alone (1000 nM, time (day): 3) | growth inhibition by drug alone (1000 nM, time (day): 4) | growth inhibition by drug alone (1000 nM, time (day): 5) | growth inhibition by drug alone (1000 nM, time (day): 6) |
| --- | --- | --- | --- | --- | --- | --- | --- | --- |
| CC1=C2C[C@H]3[C@@H](CC=C4C[C@@H](O)CC[C@@]43C)[C@@H]2CC[C@]12O[C@@H]1C[C@H](C)CN[C@H]1[C@H]2C [Cyclopamine] | 0.097 | 0.0521 | -0.0277 | -0.0904 | 0.00899 | 0.035 | -0.037 | -0.267 |
| Cc1cc2c(C(C)C)c(O)c(O)c(C=O)c2c(O)c1-c1c(C)cc2c(C(C)C)c(O)c(O)c(C=O)c2c1O [Gossypol] | -0.0803 | -0.0436 | -0.0537 | -0.0327 | -0.00328 | 0.00751 | 0.00351 | 0.0148 |
| O=P1(N(CCCl)CCCl)NCCCO1 (stereo not given) [Cyclophosphamide monohydrate] | -0.0368 | -0.0191 | -0.0185 | 0.00793 | -0.0419 | -0.0135 | -0.0461 | -0.0745 |
| C[C@]12CCC(=O)C(O)=C1CC[C@@H]1[C@@H]2CC[C@]2(C)C(=O)CC[C@@H]12 [Formestane] | -0.0202 | -0.0416 | -0.00849 | 0.0511 | -0.0617 | -0.0526 | -0.0433 | 0.0231 |
| O=C(Oc1ccc([N+](=O)[O-])cc1)N1CCC(C(O)(c2ccc3c(c2)OCO3)c2ccc3c(c2)OCO3)CC1 | 0.0143 | 0.0129 | -0.0257 | -0.105 | -0.0233 | 0.0131 | -0.0194 | -0.0568 |
